Measurements reported in PubChem BioAssay AID493014 (National Center for Advancing Translational Sciences (NCATS), 2011).
Out of some 340,000 compounds screened, about 170 (0.05%) were called active. Inconclusive results (about 26%) are left out. The call rests on the fitted dose curve; in most records, active means well fitted inhibition curve with a large enough effect in the signal ratio, with a control signal flat (not every such curve was filed as active); inconclusive means small, poorly fitted or top-dose-only effect, or effect the other way, or a change in a side signal; inactive means flat fitted curve, though single readings scatter; the % refers to the signal ratio. This excerpt belongs to a sample that is enriched for actives.

Assay: qHTS Assay to Find Inhibitors of Chronic Active B-Cell Receptor Signaling
Conditions: ABC-DLBCL IkBa-CBG/CBR reporter, luminescence ratio, 4 h; series mostly up to 46.1 µM
From the text: NIH Molecular Libraries Probe Production Network [MLPCN] NIH Chemical Genomics Center [NCGC] MLPCN Grant: 1 R03 DA031086-01A1 PI Name: Dr. R. Eric Davis NCGC Assay Overview: Diffuse large B-cell lymphoma (DLBCL) is the most common category of non-Hodgkin lymphoma, with ~20,000 new cases per year in the United States. DLBCL should be regarded as a collection of different neoplasms. Microarray gene expression analysis has defined two principal types of DLBCL, named for their similarity to normal B cell stages or activation states: a germinal center B-cell (GCB) type, and an activated B-cell (ABC) type. In ABC-DLBCL, a constitutive high-level activity of the NF-kappaB family of transcription factors has been observed (1) and NF-kappaB target genes are more highly expressed in ABC primary tumors than in GCB tumors. Functional studies have shown a constitutive high-level activity of the IkappaB (inhibitor of kappa-B) kinase (IKK) complex. […] Further analysis of DLBCL primary tumors for NF-kappaB target gene expression imply that although CARD11 is required for constitutive IKK activity in all ABC-DLBCL lines, mutations in CARD11 may be the root cause of IKK activation only in lines or tumors with such mutations. In other words, CARD11 mutations may explain NF-kappaB activation in only 10% of ABC-DLBCL cases. […] This process has been termed 'chronic active BCR signaling' (CABS). The goal of this screen is to find small-molecule inhibitors of the CABS pathway found in ABC-DLBCL lines using a cell-based assay that measures IkappaBalpa stability, which has already been extensively validated in the OCI-Ly3 line (PubChem AID:445; REF: 4). […] The assay uses green (CBG68) and red (CBR) emitting beetle luciferases [Chroma-GloTM developed by Promega Corp.] where the green luciferase is fused to IkappaBalpha and the red luciferase is present in its native state. Both luciferase genes are stably present in the TMD8 human ABC DLBCL cell line, but their expression is under the control of tetracycline-inducible promoters. Following the addition of doxycycline to induce expression of the luciferases, the green luminescence in control cultures rises only slowly because the CBG fusion partner IkappaBalpha is targeted by IKK activity for rapid degradation. In contrast, green luminescence rises rapidly in the presence of proteasome inhibitors or IKK inhibitors. The rise in red luminescence of CBR is not affected by proteasome or IKK inhibitors, and serves as normalization for cell number and nonspecific effects. Compounds were screened as a concentration-titration series that ranged from 46 uM to 3 nM.
NCGC Assay Protocol Summary: Cells were seeded in 1536-well plates at 5000 cells/4uL in IMDM medium containing 0.5% FBS, w/o phenol red, 1% penicillin/streptomycin. Then, 23 nL of compounds or DMSO were delivered to each well using a pin tool. One uL 20ng/ml doxycycline was then dispensed into white solid 1536-well plates and the plates were incubated at 37C/5% C02 in a cell incubator for 4 hrs. Then 4 uL luminescent substrate mix (in-house prepared: 150 mM Tris-Cl, pH 7.6, 3 mM MgCl2, 1% Triton X-100, 5 mM DTT, 0.2 mM CoA, 0.15 mM ATP, 5 mM D-luciferin, final concentrations) was added to each well. The plate was incubated at r.t. for 10-15 min. The plates were measured on a ViewLux plate reader for green luminescence (540/20 nm filter) and red luminescence (618/8 nm filter). The green and red luminescent signals were corrected for red and green luminescence filter overlap using previously determined filter calibration constants (determined using the procedure outlined in the Promega Technical Manual; REF 4). The %Activity was determined from the ratio of corrected green/red luminescent values. MG132 were used as control. […] Red luminescent %Activity was normalized to the difference between red luminesence in basal cells (0%Activity) and zero luminescence (-100% Activity). […]
Potency means the concentration at half of the fitted maximal effect.

Potency, active:
CC/C(=N\NC(=S)NC(C)C)c1ccc(OC(F)F)cc1 22.4 µM

Potency, inactive:
N#Cc1cccc(NC(=O)C2CCCN(C(=O)c3ccc(Cl)cc3)C2)c1 (centres undefined), CCCCC/C=C/C1=CC(=O)C[C@H](c2ccc(Cl)cc2)C1, O=C(NCc1ccccc1CN1CCCC1)C1CCN(S(=O)(=O)c2ccc(Cl)cc2)CC1, Cc1ccc(S(=O)(=O)N2CCN(C(=O)Cn3c(=O)cnc4ccccc43)CC2)c(C)c1, Cc1ccc(-n2ncc(C(=O)NC3CC3)c2C2CCN(C(=O)OC(C)(C)C)CC2)c(C)c1, O=C(COC(=O)COc1cccc(F)c1)NCC1CCCCC1, COc1ccc(/C=N/Nc2cc(N3CCOCC3)nc(C)n2)c(OC)c1, CC(C)N(Cc1nnc(-c2ccccc2Br)o1)C(=O)c1cc(Cl)nc2ccccc12, COc1ccc(NC(=O)CN2C(=O)COc3ccc(S(=O)(=O)N4CCOCC4)cc32)c(OC)c1, O=C(NCCC1CCCCN1S(=O)(=O)c1ccc(Cl)cc1)C(=O)NCc1ccco1 (centres undefined), COc1ccccc1N1CC(C(=O)Nc2nnc(SCC(=O)NC(C)C)s2)CC1=O (centres undefined), CN(CC(=O)Nc1ccc(Cl)c(C(F)(F)F)c1)C(=O)CCC(=O)c1ccccc1, COc1ccc(CN2C(CC(=O)Nc3cccnc3)c3ccc(C(F)(F)F)cc3S2(=O)=O)cc1 (centres undefined), Oc1ccccc1CN1CCN(C(c2ccccc2)c2ccccc2)CC1, COc1ccc(S(=O)(=O)N(C)C[C@H]2Oc3c(NC(=O)Nc4ccc5c(c4)OCO5)cccc3C(=O)N([C@H](C)CO)C[C@@H]2C)cc1, Cc1ccc(NC(=O)CCC(=O)N2CCC(c3ccccc3)=N2)cc1S(=O)(=O)N1CCCCC1, CN[C@H](C(=O)NC[C@H]1O[C@@H](n2cnc3c(N)ncnc32)[C@H](O)[C@@H]1O)[C@@H](C)OCc1ccccc1, CCN(c1ccccc1)S(=O)(=O)c1cccc(C(=O)NCc2ccccc2CN2CCOCC2)c1, CC(C)(C)OC(=O)C[C@@H]1C/C=C\C[C@@H](CC(=O)N[C@H](CO)Cc2ccccc2)C(=O)NC[C@@H](c2ccccc2)OC1=O, Cc1ccc(CNC(=O)Cn2cnc3c(NCc4ccccc4)ncnc32)o1, Cc1cccc(NC(=O)c2ccc(S(=O)(=O)N(C)c3ccccc3)cc2)n1, Cc1cc(C)cc(OCC(=O)Nc2ccc(N3CCOCC3)cc2N2CCOCC2)c1, CN(C)C(=O)COC(=O)c1cccc(S(=O)(=O)N2CC3(C)CC2CC(C)(C)C3)c1 (centres undefined), O=C(CN(Cc1ccc(Br)cc1)S(=O)(=O)c1ccccc1)NCc1ccncc1, COC(=O)[C@]1(C)N[C@H](c2ccc(-c3ccc(Cl)c(Cl)c3)cc2)[C@@H]2C(=O)N(C)C(=O)[C@@H]21, COc1ccccc1N(C)S(=O)(=O)c1ccc(Cl)c(C(=O)Nc2ccncc2)c1, Cn1c2cc(B(O)O)sc2c2cnn(Cc3ccccc3F)c(=O)c21, COC1=C(N2CCOCC2)C(=O)c2ccccc2C1=O, COc1ccc(NS(=O)(=O)c2ccc3oc(SCC(N)=O)nc3c2)cc1, Cc1cccc(N(Cc2ccccc2)C(=O)c2cc(S(=O)(=O)N3CCOCC3)ccc2F)c1, COc1ccc(CNC(=O)C[C@H]2C[C@H](C(=O)N3CCOCC3)[C@@]3(C)c4[nH]c5cc(CCC(=O)N(C)C)ccc5c4CCN3C2=O)cc1OC, CN(C(=O)c1cccc(NC(=O)Cc2ccc([N+](=O)[O-])cc2)c1)C1CCC1, O=C(COC(=O)c1c(Cl)cccc1Cl)Nc1cccc(S(=O)(=O)NC2=NCCCCC2)c1, CCN(c1ccccc1)S(=O)(=O)c1ccc(C(=O)Nc2ccccc2OC)cc1, O=C(O[C@@H]1[C@H](Cc2ccccc2)NS(=O)(=O)[C@H]2C[C@@H]3C=C[C@]12O3)c1ccccc1Br, COc1ccc(C2CC(=O)Nc3cc(C)c(C)cc32)c(OC)c1OC (centres undefined), COc1ccc(C(CNC(=O)c2ccc(NS(=O)(=O)c3ccc(F)c(C)c3)cc2)N(C)C)cc1 (centres undefined), COc1cc(Cl)ccc1OCc1cc(C(=O)N(C)CCc2c(C)n[nH]c2C)no1, CC1CCN(c2ccc(-c3ccc(NC(=O)c4ccco4)cc3)nn2)CC1, COc1cc(C(=O)NCc2ccncc2)cc(Br)c1OCc1ccccc1, CC(=O)Nc1ccc(S(=O)(=O)NCCC(=O)N2CCN(c3ccccc3Cl)CC2)cc1, C[C@H]1COC(=O)[C@H](CC(=O)OC(C)(C)C)C/C=C\C[C@@H](CC(=O)N[C@H](CO)Cc2ccccc2)C(=O)N1, CN1C(=O)[C@H]2[C@@H](/C=C/c3ccccc3)N3C(=O)CN(Cc4ccc(-c5ccccc5)cc4)C(=O)[C@@]3(C)[C@H]2C1=O, COc1ccc(-c2nc3c(s2)CCc2onc(-c4ccc(OC)cc4)c2-3)cc1, COc1ccc(N2CCN(C(CNS(=O)(=O)c3ccc(C)cc3)c3ccccc3)CC2)cc1 (centres undefined), COc1ccc(/C=C(\C#N)C(=O)NCCCn2ccnc2)cc1, CCOCc1c(C(=O)N2CCN(Cc3ccc(Br)s3)CC2)oc2ccccc12, CCCN(CC(=O)NC(=O)NC1CCCCC1)CC(=O)Nc1cc(Cl)ccc1Cl, CCN1C(=O)[C@@H]2[C@@H](c3ccc(-c4ccccc4)cc3)N3CCCC[C@@]3(C(=O)OC)[C@@H]2C1=O, CC(C)c1ccc(S(=O)(=O)N2CCN(C(C)C(=O)NC3CCCC3)CC2)cc1 (centres undefined), CC(C)n1ncc2c(C(=O)Nc3ccc(CC#N)cc3)cc(C3CC3)nc21, COc1ccc(-c2noc(CCC(=O)N3CCN(c4cccc(C)c4)CC3)n2)cc1, COCCCNC(=O)CC1C[C@H](C(=O)N2CCCCC2)[C@@]2(CCc3ccccc3)c3[nH]c4ccccc4c3CCN2C1=O (some centres undefined), O=C1C=CN2CCCC2CC1 (centres undefined), COC(=O)c1cc(C(=O)NC(C)C2CC3CCC2C3)cc([N+](=O)[O-])c1 (centres undefined), O=C(NCCC(=O)N1O[C@@H]2C=C[C@H]1C2)OCC1c2ccccc2-c2ccccc21, COc1cc(C(c2c(NC(=O)c3ccco3)sc(C)c2C)N2CCOCC2)cc(OC)c1OC (centres undefined), CC(C)(C)OC(=O)C[C@@H]1C/C=C\C[C@@H](CC(=O)N[C@H](CO)Cc2ccccc2)C(=O)NCCOC1=O, CN(c1ccccc1)S(=O)(=O)c1cc(C(=O)N2CCN(c3ncccn3)CC2)ccc1Cl, COC(=O)[C@]1(CC(C)C)N[C@H](c2ccc(SC3CCCCC3)cc2)[C@@H]2C(=O)N(C)C(=O)[C@@H]21, CCN1C(=O)[C@@H]2[C@@H](c3ccc(-c4cccc(Cl)c4)cc3)N3CCC[C@@]3(C(=O)OC)[C@@H]2C1=O, Cc1ccc(-n2ncc3c2CC(C)(C)CC3NC(=O)Cc2c(C)noc2C)cc1 (centres undefined), Cn1c(CC(=O)NNC(=O)c2ccccc2F)nc2ccccc21, Cc1ccc(C)c(N2CCN(C(=O)CCc3nc(-c4cccc(C(F)(F)F)c4)no3)CC2)c1, C=CC[C@@H](CC(=O)N[C@H](CO)Cc1ccccc1)C(=O)N[C@H](C)COC(=O)[C@@H](CC=C)Cc1ccc(F)cc1, O=C(CNC(=O)c1ccco1)NNC(=O)c1ccc(Br)cc1, O=C1NC(Cc2ccc(O)cc2)c2nc3ccc(Cl)cc3c(=O)n2-c2ccccc21 (centres undefined), CC(C)(C)OC(=O)C[C@@H]1C/C=C\C[C@@H](CC(=O)N(CCO)Cc2ccccc2)C(=O)N[C@H](Cc2ccccc2)COC1=O, Cc1cccc(Nc2nnc(SCC(=O)c3c(N)n(C4CC4)c(=O)[nH]c3=O)s2)c1C, CCOC(=O)C1CCCN(C(=O)CSc2nnc3nc(C)cc(C)n23)C1 (centres undefined), O=C(c1ccc(S(=O)(=O)NCc2ccco2)cc1)N1CCN(c2ccccc2)CC1, Cc1c(O)c(C)c2c(c1O)C(=O)C[C@@H](c1ccccc1)O2, Cc1cccc(C)c1NC(=O)COC(=O)c1c(C)nn(-c2ccccc2)c1C, O=S(=O)(NC1CCN(S(=O)(=O)c2ccc3c(c2)OCCO3)CC1)c1c(F)cccc1F, CCN(CC(=O)Nc1ccc(OC)cc1)C(=O)CSCc1ccc(C)cc1, CC(C)(C)OC(=O)C[C@@H]1C/C=C\C[C@@H](CC(=O)N[C@@H](CO)Cc2ccccc2)C(=O)N2CCC[C@H]2COC1=O, CSCc1nnc(NC(=O)c2ccc(S(=O)(=O)N3CCCCC3C)cc2)o1 (centres undefined), CCN1C(=O)[C@@H]2[C@@H](c3ccc(-c4ccc(OC)cc4)c(OC)c3)N3CCC[C@@]3(C(=O)OC)[C@@H]2C1=O, Cc1ccc(NC(=O)c2cccc(S(=O)(=O)N3CCCc4ccccc43)c2)nc1, COc1ccc(CNC(=O)CCn2cccc2)cc1, CC(=O)c1c(C)[nH]c(C(=O)COC(=O)c2cccs2)c1C, COc1cc(OC)cc(-c2c(-c3cccs3)c3cc(-c4ccc(OC)cc4F)ccc3n2C)c1, COc1ccc(-c2cc(=O)oc3cc(OC(C)C(=O)Nc4ccc(CN5CCOCC5)cc4)ccc23)cc1 (centres undefined), CN(C)S(=O)(=O)c1cccc(NC(=O)COc2ccc3ccccc3c2)c1, COc1ccc(NC(=O)c2cnc(NS(=O)(=O)c3ccccc3)nc2)cc1, Cc1ccc(N2C(=O)N3[C@@H]4c5ccccc5OC[C@@H]4[C@@H](c4ccccc4)[C@@]3(C)C2=O)cc1, CC(=O)Nc1ccc(SC[C@H](Cc2ccccc2)N2CC[C@@H](C)CCC2=O)cc1, COc1ccc(CNC(=O)C[C@H]2C[C@H](C(=O)N3CCOCC3)[C@@]3(CCC4CCCC4)c4[nH]c5ccc(Cl)cc5c4CCN3C2=O)cc1OC
